Results filed as inconclusive are left out. Active and inactive are the calls of the source. The calls were made as follows: active = hit-call score of the fitted dose curve at least 0.9, where 1 is the maximum; inconclusive = response in the unintended direction; inactive = score below 0.9.
Key:
[1] = target: Androgen receptor (Homo sapiens) (UniProt P10275); experiment: ATG_AR_TRANS: Attagene TRANS-FACTORIAL HepG2 Assay for human Androgen Receptor (AR) (AID 2282973); settings: HepG2 Attagene TRANS-FACTORIAL AR reporter transcription
Summary of the method: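 HepG2 cells transiently transfected with multiplexed GAL4-UAS reporter units and chimeric NR-Gal4 fusion; 24 h compound exposure. Reporter mRNA measured by RT-PCR, 6-FAM labelling, HpaI digestion and capillary electrophoresis; gain-of-signal fitted relative to DMSO baseline.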

[2] = tested on: rat Monoamine Oxidase, MAO-A, Central (MAOAC), gene 29253; experiment: NVS_ENZ_rMAOAC: NovaScreen (NVS) Enzymatic Assay for rat Monoamine Oxidase, MAO-A, Central (MAOAC) (AID 2283243);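 also: potency refers to inhibition seen as signal drop below DMSO baseline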
Summary of the method: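 Inhibition of rat brain-derived MAO-A was read by scintillation counting after 1.5 h exposure. Compounds screened first at 25 uM in duplicate, then in dose series if active.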

[3] = target: human MET Proto-Oncogene, Receptor Tyrosine Kinase (MET), MET (gene 4233) (UniProt P08581); experiment: NVS_ENZ_hMet: NovaScreen (NVS) Enzymatic Assay for human MET Proto-Oncogene, Receptor Tyrosine Kinase (MET) (AID 2283180)
Summary of the method: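 Cell-free MET kinase assay using recombinant protein and fluorescent substrate, with mobility-shift separation; read 1 h after dosing. Primary duplicate at 25 uM; actives in singleton concentration-response to 50 uM maximum. Signal loss versus DMSO.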

[4] = target: human Matrix Metalloproteinase-1 (MMP1), MMP1 (gene 4312) (UniProt P03956); experiment: NVS_ENZ_hMMP1: NovaScreen (NVS) Enzymatic Assay for human Matrix Metalloproteinase-1 (MMP1) (AID 2283181)
Summary of the method: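 Human MMP1 enzyme activity measured by fluorescence 1 h after dosing, cell-free, with a specific substrate. Screened in duplicate at 25 uM; hits (e.g. 30% inhibition) run in concentration-response up to 50 uM; loss of signal versus DMSO.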

[5] = target: rat Monoamine Oxidase, MAO-B, Peripheral (MAOBP), Maob (gene 25750) (UniProt P19643); experiment: NVS_ENZ_rMAOBP: NovaScreen (NVS) Enzymatic Assay for rat Monoamine Oxidase, MAO-B, Peripheral (MAOBP) (AID 2283242)
[6] = target: rat Oxytocin Receptor (OXT), Oxtr (gene 25342) (UniProt P70536); experiment: NVS_GPCR_rOXT: NovaScreen (NVS) G Protein-Coupled Receptor Assay for rat Oxytocin Receptor (OXT) (AID 2283330)
Summary of the method: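 Radioligand displacement on rat uterine membranes, 1 h incubation, filter-based scintillation counting. Chemicals were screened in duplicate at 25 uM, and those passing threshold were retested in concentration-response up to 50 uM. Loss of binding was fitted versus DMSO.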

[7] = target: human p21 Activated Kinase 4 (PAK4), PAK4 (gene 10298) (UniProt O96013); experiment: NVS_ENZ_hPAK4: NovaScreen (NVS) Enzymatic Assay for human p21 Activated Kinase 4 (PAK4) (AID 2283189)
Summary of the method: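 Cell-free recombinant human PAK4 activity assay; fluorescent substrate and product separated by electrophoretic mobility shift, read 1 h after dosing. Initially tested in duplicate at 25 uM, relative to DMSO baseline.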

[8] = target: human Phosphatase and Tensin Homolog (PTEN), PTEN (gene 5728) (UniProt P60484); experiment: NVS_ENZ_hPTEN: NovaScreen (NVS) Enzymatic Assay for human Phosphatase and Tensin Homolog (PTEN) (AID 2283203)
Summary of the method: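 Cell-free recombinant human PTEN with fluorescent substrate; product separated by electrophoretic mobility shift and read by fluorescence 1 h after dosing. Primary screen in duplicate at 25 uM, actives followed in concentration series versus DMSO.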

[9] = target: human Protein Tyrosine Phosphatase Receptor Type C (PTPRC), PTPRC (gene 5788) (UniProt P08575); experiment: NVS_ENZ_hPTPRC: NovaScreen (NVS) Enzymatic Assay for human Protein Tyrosine Phosphatase Receptor Type C (PTPRC) (AID 2283212)
Summary of the method: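 Yeast-extracted human PTPRC used in a cell-free colorimetric enzyme activity read-out, 1 h after dosing. Primary screen in duplicate at 25 uM; actives rerun in concentration-response up to 50 uM, DMSO as baseline.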

[10] = target: human Raf-1 Proto-Oncogene, serine/threonine Kinase (RAF1), RAF1 (gene 5894) (UniProt P04049); experiment: NVS_ENZ_hRAF1: NovaScreen (NVS) Enzymatic Assay for human Raf-1 Proto-Oncogene, serine/threonine Kinase (RAF1) (AID 2283216)
Summary of the method: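 Cell-free recombinant kinase with specific fluorescent substrate, product separated by electrophoretic mobility shift; read 1 h after dosing. Primary screen at 25 uM in duplicate; hits then run in concentration-response up to 50 uM, fitted as loss of signal versus DMSO.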

[11] = tested on: rat Monoamine Oxidase, MAO-A, Peripheral (MAOAP), gene 29253; experiment: NVS_ENZ_rMAOAP: NovaScreen (NVS) Enzymatic Assay for rat Monoamine Oxidase, MAO-A, Peripheral (MAOAP) (AID 2283237)
Summary of the method: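 Rat liver mitochondrial membranes served as the MAO-A source, with enzyme activity measured by radiometric scintillation counting 1.17 hours after dosing. Loss of signal was fitted against DMSO; primary screen used 25 uM in duplicate, follow-up used concentration series.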

[12] = read-out: xenobiotic metabolism (CYP2C9), CYP2C9 (gene 1559); experiment: CLD_CYP2C9_6hr: CellzDirect (CLD) Gene Expression Assay for xenobiotic metabolism (CYP2C9) at 6 hours (AID 2283664)
Summary of the method: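 Primary human hepatocytes dosed daily with test chemicals at multiple concentrations; harvested at 6 h. CYP2C9 mRNA induction measured by qNPA chemiluminescence. Gain of signal fitted against 0.2% DMSO vehicle; cytotoxicity annotated from phase-contrast morphology.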

Androgen receptor (Homo sapiens), sequence (P10275 whole entry, looked up, the tested form may be a part): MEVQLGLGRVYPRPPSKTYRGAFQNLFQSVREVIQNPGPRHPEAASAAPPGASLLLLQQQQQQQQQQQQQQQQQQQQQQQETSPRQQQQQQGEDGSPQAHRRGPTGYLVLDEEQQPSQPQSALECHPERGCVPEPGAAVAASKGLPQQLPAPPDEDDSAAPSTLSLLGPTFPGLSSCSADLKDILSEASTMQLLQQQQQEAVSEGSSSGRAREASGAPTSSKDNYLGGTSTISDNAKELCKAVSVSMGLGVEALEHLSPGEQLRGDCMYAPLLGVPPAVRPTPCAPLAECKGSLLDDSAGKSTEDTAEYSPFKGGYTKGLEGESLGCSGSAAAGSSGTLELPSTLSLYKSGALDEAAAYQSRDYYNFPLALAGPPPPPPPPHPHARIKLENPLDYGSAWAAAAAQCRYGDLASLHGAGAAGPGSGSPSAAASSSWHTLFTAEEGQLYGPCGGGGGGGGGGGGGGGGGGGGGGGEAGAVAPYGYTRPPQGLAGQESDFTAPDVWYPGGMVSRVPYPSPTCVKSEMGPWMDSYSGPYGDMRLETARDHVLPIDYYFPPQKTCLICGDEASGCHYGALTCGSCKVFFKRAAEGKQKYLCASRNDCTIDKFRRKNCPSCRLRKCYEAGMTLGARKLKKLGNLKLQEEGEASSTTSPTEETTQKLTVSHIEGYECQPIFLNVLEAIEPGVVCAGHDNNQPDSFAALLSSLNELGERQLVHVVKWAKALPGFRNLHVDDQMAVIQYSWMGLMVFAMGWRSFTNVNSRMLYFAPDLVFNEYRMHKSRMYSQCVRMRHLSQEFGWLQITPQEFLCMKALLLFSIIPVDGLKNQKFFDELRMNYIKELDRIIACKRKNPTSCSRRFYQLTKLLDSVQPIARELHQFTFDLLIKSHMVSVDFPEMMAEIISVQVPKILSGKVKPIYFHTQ
human Phosphatase and Tensin Homolog (PTEN), PTEN (gene 5728), sequence (P60484 whole entry, looked up): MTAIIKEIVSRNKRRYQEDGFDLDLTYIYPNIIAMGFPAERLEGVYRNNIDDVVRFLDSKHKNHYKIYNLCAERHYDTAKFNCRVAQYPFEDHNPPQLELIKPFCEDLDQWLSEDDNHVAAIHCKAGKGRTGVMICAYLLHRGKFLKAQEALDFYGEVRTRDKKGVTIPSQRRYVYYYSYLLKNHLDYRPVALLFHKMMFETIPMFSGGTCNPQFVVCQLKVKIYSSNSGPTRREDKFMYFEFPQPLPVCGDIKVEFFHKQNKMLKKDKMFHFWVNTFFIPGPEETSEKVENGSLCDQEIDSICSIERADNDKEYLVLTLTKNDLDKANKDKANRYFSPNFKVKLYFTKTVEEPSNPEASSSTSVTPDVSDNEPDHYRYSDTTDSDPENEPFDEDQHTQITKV
rat Monoamine Oxidase, MAO-B, Peripheral (MAOBP), Maob (gene 25750), sequence (P19643 whole entry, looked up): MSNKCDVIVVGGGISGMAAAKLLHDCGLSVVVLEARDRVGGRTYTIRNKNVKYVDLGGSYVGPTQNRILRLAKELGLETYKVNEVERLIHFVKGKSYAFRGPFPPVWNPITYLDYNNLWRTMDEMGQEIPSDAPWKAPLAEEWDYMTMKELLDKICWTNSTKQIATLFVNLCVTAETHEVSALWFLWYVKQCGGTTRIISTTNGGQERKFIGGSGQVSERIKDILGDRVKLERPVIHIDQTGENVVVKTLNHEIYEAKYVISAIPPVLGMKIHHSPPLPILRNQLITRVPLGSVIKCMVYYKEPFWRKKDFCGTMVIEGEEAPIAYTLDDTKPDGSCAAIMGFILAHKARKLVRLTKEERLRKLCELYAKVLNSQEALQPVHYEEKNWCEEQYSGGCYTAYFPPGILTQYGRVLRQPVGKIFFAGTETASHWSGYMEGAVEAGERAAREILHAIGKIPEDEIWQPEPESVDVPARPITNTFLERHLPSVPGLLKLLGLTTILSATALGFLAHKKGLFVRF
human Protein Tyrosine Phosphatase Receptor Type C (PTPRC), PTPRC (gene 5788), sequence (P08575 whole entry, looked up): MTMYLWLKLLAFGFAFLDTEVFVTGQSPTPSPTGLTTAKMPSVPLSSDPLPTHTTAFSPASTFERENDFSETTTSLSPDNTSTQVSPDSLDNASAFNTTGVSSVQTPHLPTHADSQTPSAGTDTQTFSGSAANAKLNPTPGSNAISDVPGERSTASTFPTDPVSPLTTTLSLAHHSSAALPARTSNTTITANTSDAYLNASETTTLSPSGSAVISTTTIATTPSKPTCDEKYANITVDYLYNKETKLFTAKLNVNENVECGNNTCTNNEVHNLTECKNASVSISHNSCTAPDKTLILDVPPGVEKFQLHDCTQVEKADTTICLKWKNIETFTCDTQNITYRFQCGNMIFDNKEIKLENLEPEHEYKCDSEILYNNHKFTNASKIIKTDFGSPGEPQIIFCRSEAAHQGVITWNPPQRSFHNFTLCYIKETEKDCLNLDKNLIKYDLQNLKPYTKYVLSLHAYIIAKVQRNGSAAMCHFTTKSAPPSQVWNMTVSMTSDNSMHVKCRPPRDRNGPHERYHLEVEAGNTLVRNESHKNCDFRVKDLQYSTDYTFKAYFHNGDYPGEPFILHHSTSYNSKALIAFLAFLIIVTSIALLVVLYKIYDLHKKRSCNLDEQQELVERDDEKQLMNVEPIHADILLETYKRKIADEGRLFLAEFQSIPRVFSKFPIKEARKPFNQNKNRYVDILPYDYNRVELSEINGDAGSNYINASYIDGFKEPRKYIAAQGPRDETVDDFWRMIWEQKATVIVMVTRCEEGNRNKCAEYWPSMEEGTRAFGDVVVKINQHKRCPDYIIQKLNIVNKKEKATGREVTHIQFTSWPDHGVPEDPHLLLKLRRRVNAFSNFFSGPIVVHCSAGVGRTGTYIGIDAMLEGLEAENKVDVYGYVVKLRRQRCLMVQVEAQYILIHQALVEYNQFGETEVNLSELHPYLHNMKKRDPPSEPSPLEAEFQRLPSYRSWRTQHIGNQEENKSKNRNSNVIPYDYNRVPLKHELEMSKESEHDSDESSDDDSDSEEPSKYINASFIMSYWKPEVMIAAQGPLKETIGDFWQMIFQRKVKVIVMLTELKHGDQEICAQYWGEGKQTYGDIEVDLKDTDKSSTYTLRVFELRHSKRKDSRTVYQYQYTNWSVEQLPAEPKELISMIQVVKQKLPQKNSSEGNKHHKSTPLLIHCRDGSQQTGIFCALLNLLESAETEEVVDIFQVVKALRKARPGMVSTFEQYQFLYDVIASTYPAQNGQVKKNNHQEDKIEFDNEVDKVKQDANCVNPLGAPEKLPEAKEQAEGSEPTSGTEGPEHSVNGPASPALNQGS
human MET Proto-Oncogene, Receptor Tyrosine Kinase (MET), MET (gene 4233), sequence (P08581 whole entry, looked up): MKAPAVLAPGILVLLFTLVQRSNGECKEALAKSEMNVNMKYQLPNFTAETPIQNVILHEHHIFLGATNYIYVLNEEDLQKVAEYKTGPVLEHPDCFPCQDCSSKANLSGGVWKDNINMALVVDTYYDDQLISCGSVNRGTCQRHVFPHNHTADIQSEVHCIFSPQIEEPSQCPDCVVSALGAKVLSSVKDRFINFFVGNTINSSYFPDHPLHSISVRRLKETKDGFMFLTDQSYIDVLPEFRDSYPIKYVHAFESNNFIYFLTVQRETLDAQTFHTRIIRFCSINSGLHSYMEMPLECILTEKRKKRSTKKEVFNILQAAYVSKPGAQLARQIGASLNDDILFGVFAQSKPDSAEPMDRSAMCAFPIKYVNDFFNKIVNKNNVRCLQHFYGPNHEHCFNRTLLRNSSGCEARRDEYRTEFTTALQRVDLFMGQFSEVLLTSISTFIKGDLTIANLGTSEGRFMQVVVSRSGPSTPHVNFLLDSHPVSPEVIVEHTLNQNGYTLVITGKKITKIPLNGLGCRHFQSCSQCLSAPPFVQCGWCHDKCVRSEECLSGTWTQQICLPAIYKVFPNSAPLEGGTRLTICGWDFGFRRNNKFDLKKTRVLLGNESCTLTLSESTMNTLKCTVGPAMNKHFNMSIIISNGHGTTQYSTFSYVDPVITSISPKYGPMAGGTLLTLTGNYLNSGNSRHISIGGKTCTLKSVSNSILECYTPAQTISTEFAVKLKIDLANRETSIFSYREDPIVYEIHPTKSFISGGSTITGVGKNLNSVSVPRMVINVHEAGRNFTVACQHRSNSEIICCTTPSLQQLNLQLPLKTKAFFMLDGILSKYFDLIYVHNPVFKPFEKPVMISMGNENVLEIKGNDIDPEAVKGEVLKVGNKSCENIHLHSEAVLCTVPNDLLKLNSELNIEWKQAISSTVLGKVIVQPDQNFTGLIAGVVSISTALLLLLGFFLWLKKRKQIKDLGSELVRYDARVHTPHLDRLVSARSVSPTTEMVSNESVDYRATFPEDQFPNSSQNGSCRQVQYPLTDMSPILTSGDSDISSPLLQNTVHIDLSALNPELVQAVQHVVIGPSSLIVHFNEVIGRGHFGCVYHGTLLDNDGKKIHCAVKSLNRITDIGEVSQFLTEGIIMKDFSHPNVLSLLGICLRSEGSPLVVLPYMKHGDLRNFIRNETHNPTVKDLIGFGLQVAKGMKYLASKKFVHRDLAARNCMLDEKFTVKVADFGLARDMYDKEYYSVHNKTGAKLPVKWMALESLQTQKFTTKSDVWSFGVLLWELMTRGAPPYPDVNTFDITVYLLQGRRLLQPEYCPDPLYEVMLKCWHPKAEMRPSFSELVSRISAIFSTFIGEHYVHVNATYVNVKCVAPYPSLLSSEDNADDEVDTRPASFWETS
human Matrix Metalloproteinase-1 (MMP1), MMP1 (gene 4312), sequence (P03956 whole entry, looked up): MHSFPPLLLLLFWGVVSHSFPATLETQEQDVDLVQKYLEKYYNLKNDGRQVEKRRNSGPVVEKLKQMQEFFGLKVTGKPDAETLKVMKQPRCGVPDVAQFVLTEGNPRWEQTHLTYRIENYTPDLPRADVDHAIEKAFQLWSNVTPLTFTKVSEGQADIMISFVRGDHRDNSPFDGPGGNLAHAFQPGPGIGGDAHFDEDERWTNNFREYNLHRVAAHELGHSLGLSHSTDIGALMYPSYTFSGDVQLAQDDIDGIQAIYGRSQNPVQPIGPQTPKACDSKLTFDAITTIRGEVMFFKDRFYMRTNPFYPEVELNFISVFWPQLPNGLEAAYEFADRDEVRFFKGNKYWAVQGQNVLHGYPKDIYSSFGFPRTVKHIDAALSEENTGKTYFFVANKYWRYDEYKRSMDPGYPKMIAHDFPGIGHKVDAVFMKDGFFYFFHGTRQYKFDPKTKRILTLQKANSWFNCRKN

Structure (SMILES): COCCC(=O)OC
- outcome [1]: inactive
- outcome [2]: inactive

Structure (SMILES): COc1ccc(S(=O)(=O)N2C(=O)[C@@](c3ccccc3OC)(N3C[C@H](O)C[C@H]3C(=O)N(C)C)c3cc(Cl)ccc32)c(OC)c1
- outcome [1]: inactive
- outcome [3]: inactive
- outcome [4]: inactive
- outcome [5]: inactive
- AC50 [6]: 0.0663 µM (active)

Structure (SMILES): C=CCCCCCCCCCCCC
- outcome [1]: inactive
- outcome [7]: inactive
- outcome [5]: inactive

Structure (SMILES): CC1CCC(C(C)(C)O)CC1 (stereo not drawn)
- outcome [1]: inactive
- AC50 [8]: 1.56 µM (active)

Structure (SMILES): CC(C)CCOCCC(C)C
- outcome [1]: inactive
- outcome [8]: inactive

Structure (SMILES): O=C(c1ccccc1)C1CCCCC1
- outcome [1]: inactive
- outcome [9]: inactive
- outcome [5]: inactive

Structure (SMILES): C=C1CC[C@H]2O[C@]2(C)CC[C@@H]2[C@@H]1CC2(C)C
- outcome [1]: inactive
- outcome [8]: inactive

Structure (SMILES): CC(C)=CCCC(C)O (stereo not drawn)
- outcome [1]: inactive
- outcome [8]: inactive

Structure (SMILES): O=C(O)Cc1ccccc1Nc1c(Cl)cccc1Cl
- outcome [1]: inactive
- outcome [9]: inactive

Structure (SMILES): COc1ccccc1C=O
- outcome [1]: inactive
- outcome [8]: inactive

Structure (SMILES): CCOC(=O)COc1cc(-n2ncc(C(F)(F)F)c(C)c2=O)c(F)cc1Cl
- outcome [1]: inactive
- outcome [10]: inactive
- outcome [11]: inactive
- outcome [12]: inactive

Structure (SMILES): C=C(C)CCO
- outcome [1]: inactive
- outcome [8]: inactive

Structure (SMILES): CC/C=C\C/C=C\C/C=C\CCCCCCCC(=O)OC
- outcome [1]: inactive
- AC50 [8]: 9.64 µM (active)
